Results published in PubChem BioAssay (NCI).
Compounds without any hit were thinned out: in the full panel of roughly 79,000, 15% have a hit. Active and inactive are the calls of the source. No stated cut-off is given here; in the data, active means growth inhibition above about 70%; inactive means the rest.

How the values were obtained:
[1] = NCI Yeast Anticancer Drug Screen. Data for the rad52 strain (AID 147);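 further: 0% = growth of vehicle-treated control cultures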; settings: S. cerevisiae rad52 mutant growth inhibition, hits give high values
Summary of the method: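 Inhibition of yeast growth, referenced to vehicle controls, was the measured output for a strain with defective DNA damage repair.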

[2] = NCI Yeast Anticancer Drug Screen. Data for the wt1 strain (AID 149);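 further: 0% = growth of vehicle-treated wt1 cultures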; settings: S. cerevisiae wt1 strain (SPY 50644) growth inhibition, hits give high values
Summary of the method: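 Vehicle-normalised growth inhibition; strain wt1; compound exposure.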

[3] = NCI Yeast Anticancer Drug Screen. Data for the rad50EPP+ strain (AID 151);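 further: 0% = growth of vehicle-treated control cultures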; settings: S. cerevisiae rad50 mutant strain, hits give high values
Summary of the method: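 Genetically defined yeast (rad50EPP+, DNA damage repair alteration) is grown with compound, and inhibition of growth is expressed relative to vehicle-treated controls.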

[4] = NCI Yeast Anticancer Drug Screen. Data for the mgt1 strain (AID 153); settings: S. cerevisiae mgt1 mutant growth inhibition, hits give high values
Summary of the method: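 In the mgt1 strain, test compounds were added and growth inhibition was determined relative to vehicle-treated controls.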

[5] = NCI Yeast Anticancer Drug Screen. Data for the rad50 strain (AID 155);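 further: 0% = growth of vehicle-only cultures of the same strain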; settings: S. cerevisiae rad50 strain growth inhibition, hits give high values
Summary of the method: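 A DNA repair-deficient yeast mutant serves as the test organism; compound-induced growth inhibition is calculated against vehicle-treated cells.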

[6] = NCI Yeast Anticancer Drug Screen. Data for the mec2-1 strain (AID 157); settings: S. cerevisiae mec2-1 strain, hits give high values
Summary of the method: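 Each compound was tested on mec2-1 yeast, a strain altered in DNA damage repair or cell cycle control. Growth inhibition is reported relative to vehicle.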

[7] = NCI Yeast Anticancer Drug Screen. Data for the rad14 strain (AID 159);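 further: 0% = growth of vehicle-treated control cultures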; settings: S. cerevisiae rad14 strain growth inhibition, hits give high values
Summary of the method: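 Vehicle-treated cultures served as the baseline for growth inhibition of a DNA repair-mutant yeast strain exposed to each compound.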

[8] = NCI Yeast Anticancer Drug Screen. Data for the sgs1 mgt1 strain (AID 161);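 further: 0% = growth of cultures given vehicle only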; settings: S. cerevisiae sgs1 mgt1 strain, hits give high values
Summary of the method: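 Genetically altered yeast, compound exposure, growth inhibition relative to vehicle.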

[9] = NCI Yeast Anticancer Drug Screen. Data for the CLN2oe strain (AID 163);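 further: 0% = growth of vehicle-only control cultures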; settings: S. cerevisiae CLN2oe strain, hits give high values
Summary of the method: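 First, the altered yeast strain was treated with each compound; second, its growth was measured; finally, inhibition was derived by comparison with vehicle controls.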

[10] = NCI Yeast Anticancer Drug Screen. Data for the cln2 rad14 strain (AID 165);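 further: 0% = growth equal to vehicle treated cultures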; settings: S. cerevisiae cln2 rad14 strain, hits give high values
Summary of the method: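 Test compounds were added to cln2 rad14 yeast cultures; inhibition of growth was then determined by comparison with vehicle treatment.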

[11] = NCI Yeast Anticancer Drug Screen. Data for the bub3 strain (AID 167); settings: S. cerevisiae bub3 mutant strain, hits give high values
Summary of the method: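 Inhibition values come from growth of compound-treated mutant yeast normalised to vehicle-treated controls.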

[12] = NCI Yeast Anticancer Drug Screen. Data for the wt2 strain (AID 169);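 further: 0% = growth of vehicle-treated yeast cultures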; settings: S. cerevisiae wt2 strain growth inhibition, hits give high values
Summary of the method: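 The panel's yeast strains carry defined changes in DNA repair or cell cycle genes. Each strain is grown with compound, and growth loss is scored relative to vehicle.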

[13] = NCI Yeast Anticancer Drug Screen. Data for the mlh1 strain (AID 171);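 further: 0% = growth of vehicle-treated control cultures of the same strain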; settings: S. cerevisiae mlh1 strain growth inhibition, hits give high values
Summary of the method: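 Inhibition values reflect reduced yeast growth in the presence of compound, referenced to vehicle controls, using a strain chosen for its alteration in DNA repair or cell cycle control.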

[14] = NCI Yeast Anticancer Drug Screen. Data for the sgs1 strain (AID 173);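 further: 0% = growth of vehicle-only control cultures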; settings: S. cerevisiae sgs1 mutant, hits give high values
Summary of the method: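 Vehicle-treated cultures served as reference for growth inhibition of a yeast strain altered in DNA damage repair or cell cycle control after compound exposure.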

[15] = NCI Yeast Anticancer Drug Screen. Data for the mlh1 rad18 strain (AID 175); settings: S. cerevisiae mlh1 rad18 strain growth inhibition, hits give high values
Summary of the method: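 Inhibition values reflect reduced growth of mutant yeast versus vehicle-treated controls following compound exposure; the mutations affect DNA damage repair.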

[16] = NCI Yeast Anticancer Drug Screen. Data for the rad18 strain (AID 177); settings: S. cerevisiae rad18 mutant growth inhibition, hits give high values
Summary of the method: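 Steps: expose repair-mutant yeast to compound; measure growth; express as inhibition relative to vehicle control.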

[17] = at 5.0 µM (retest, dose inferred, filed as 0.5)
[18] = at 50.0 µM (retest, dose inferred, filed as 5.0)

Measured: growth inhibition

CCC(C)(C)c1ccc(Oc2ccccc2)c(N)c1
active: [1]; at 11.0 µM 96% | [1]; at 33.0 µM 99% | [1]; at 100.0 µM 98% | [2]; at 11.0 µM 97% | [2]; at 33.0 µM 99% | [2]; at 100.0 µM 98% | [3]; at 33.0 µM 84% | [3]; at 100.0 µM 90% | [4]; at 11.0 µM 96% | [4]; at 33.0 µM 99% | [4]; at 100.0 µM 99% | [5]; at 11.0 µM 94% | [5]; at 33.0 µM 98% | [5]; at 50.0 µM 90.5% | [5]; at 100.0 µM 99% | [6]; at 11.0 µM 96% | [6]; at 33.0 µM 99% | [6]; at 50.0 µM 93.2% | [6]; at 100.0 µM 99% | [7]; at 11.0 µM 97% | [7]; at 33.0 µM 99% | [7]; at 100.0 µM 99% | [8]; [18] 97% | [8]; at 50.0 µM 93.5% | [9]; at 11.0 µM 96% | [9]; at 33.0 µM 99% | [9]; at 100.0 µM 97% | [10]; [18] 99% | [10]; at 50.0 µM 92.3% | [11]; at 11.0 µM 95% | [11]; at 33.0 µM 99% | [11]; [18] 99% | [11]; at 50.0 µM 92.3% | [11]; at 100.0 µM 98% | [12]; at 11.0 µM 97% | [12]; at 33.0 µM 99% | [12]; at 100.0 µM 99% | [13]; at 11.0 µM 95% | [13]; at 33.0 µM 98% | [13]; at 100.0 µM 98% | [14]; at 11.0 µM 94% | [14]; at 33.0 µM 99% | [14]; at 100.0 µM 98% | [15]; at 50.0 µM 91.2% | [16]; at 11.0 µM 94% | [16]; at 33.0 µM 99% | [16]; at 100.0 µM 97%
inactive: [1]; at 1.2 µM -21% | [1]; at 3.7 µM -4% | [2]; at 1.2 µM -15% | [2]; at 3.7 µM -12% | [3]; at 1.2 µM 3% | [3]; at 3.7 µM 36% | [3]; at 11.0 µM 66% | [4]; at 1.2 µM -16% | [4]; at 3.7 µM -1% | [5]; at 1.2 µM -33% | [5]; at 3.7 µM -6% | [5]; [17] 42% | [5]; [18] 51% | [6]; at 1.2 µM -40% | [6]; at 3.7 µM -24% | [6]; [17] 44% | [6]; [18] 50% | [7]; at 1.2 µM -2% | [7]; at 3.7 µM 13% | [8]; [17] 2% | [9]; at 1.2 µM -22% | [9]; at 3.7 µM -2% | [10]; [17] 62% | [11]; at 1.2 µM -10% | [11]; at 3.7 µM -6% | [11]; [17] 36% | [12]; at 1.2 µM -17% | [12]; at 3.7 µM 0% | [13]; at 1.2 µM -30% | [13]; at 3.7 µM -18% | [14]; at 1.2 µM -17% | [14]; at 3.7 µM 6% | [15]; [17] 39% | [15]; [18] 45% | [16]; at 1.2 µM -31% | [16]; at 3.7 µM -7%

NC(CCCCCCCCCCCCC(N)C(=O)c1ccccc1)C(=O)c1ccccc1 (stereo not drawn)
inactive: [1]; at 1.2 µM -3% | [1]; at 3.7 µM -4% | [2]; at 1.2 µM -4% | [2]; at 3.7 µM -12% | [3]; at 1.2 µM -2% | [3]; at 3.7 µM -1% | [3]; at 11.0 µM -2% | [3]; at 33.0 µM -1% | [3]; at 100.0 µM -3% | [4]; at 1.2 µM -5% | [4]; at 3.7 µM -9% | [4]; at 11.0 µM 17% | [4]; at 33.0 µM 39% | [5]; at 1.2 µM -3% | [5]; at 3.7 µM -6% | [5]; [17] -9% | [5]; at 50.0 µM -5.55% | [6]; at 1.2 µM -6% | [6]; at 3.7 µM -15% | [6]; [17] -15% | [6]; at 11.0 µM 43% | [6]; at 33.0 µM 61% | [6]; at 50.0 µM -9.95% | [7]; at 1.2 µM -6% | [7]; at 3.7 µM -12% | [7]; at 11.0 µM 38% | [7]; at 33.0 µM 62% | [8]; [17] -10% | [8]; at 50.0 µM -12.2% | [9]; at 1.2 µM -9% | [9]; at 3.7 µM -20% | [9]; at 11.0 µM 52% | [10]; [17] -26% | [10]; at 50.0 µM -32.3% | [11]; at 1.2 µM -3% | [11]; at 3.7 µM 0% | [11]; [17] 4% | [11]; at 50.0 µM -2.55%
active: [1]; at 11.0 µM 88% | [1]; at 33.0 µM 92% | [1]; at 100.0 µM 96% | [2]; at 11.0 µM 75% | [2]; at 33.0 µM 95% | [2]; at 100.0 µM 95% | [4]; at 100.0 µM 94% | [5]; at 11.0 µM 81% | [5]; at 33.0 µM 85% | [5]; [18] 88% | [5]; at 100.0 µM 93% | [6]; [18] 92% | [6]; at 100.0 µM 91% | [7]; at 100.0 µM 96% | [8]; [18] 94% | [9]; at 33.0 µM 91% | [9]; at 100.0 µM 95% | [10]; [18] 92% | [11]; at 11.0 µM 74% | [11]; at 33.0 µM 95% | [11]; [18] 94% | [11]; at 100.0 µM 91%
